Experimental data from PubChem BioAssay AID651610 (Broad Institute, 2012).
The whole screen tested about 360,000 compounds, of which about 3,900 (1.1%) were called active.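 The calls were made as follows: active = mean replicate inhibition score of at least 50 and every replicate individually at or above 50; inconclusive = only one of the two criteria met; inactive = mean below 50 and not all replicates reaching 50.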 For the sample, actives were picked, then their nearest neighbours and some compounds at random.

Assay: inhibitors of HIV-1 Env-driven cell-cell fusion, primary screen, HeLa-JRFL effector, CEM21 target cells, luciferase (AID 651610);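 also: 0% = plate neutral controls and 100% = maraviroc near 300 nM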
Details: active compounds read high; at 16.7 µM unless noted
For Cc1ccc(S(=O)(=O)N(C)C[C@@H]2Oc3ccc(NC(=O)Cc4ccccc4)cc3CC(=O)N([C@H](C)CO)C[C@H]2C)cc1, the inhibition was 14.2% (inactive). In the case of COC(=O)CN(C(=S)Nc1ccc(Cl)cc1)C1CC(=O)N(c2ccc(OC)cc2)C1=O (stereo not drawn), the inhibition is reported as -3.79% [at 12.3 µM] (inactive). With CC(C)NC(=O)N[C@@H]1CC[C@H](CC(=O)NCCN2CCCC2)O[C@@H]1CO the inhibition was 20.3% (inactive). With C[C@@H]1CN([C@@H](C)CO)C(=O)Cc2cc(NC(=O)C3CCCCC3)ccc2O[C@@H]1CN(C)Cc1ccncc1 the inhibition was 6.59% (inactive). For C[C@@H]1CN([C@@H](C)CO)C(=O)c2cc(NS(C)(=O)=O)ccc2O[C@@H](C)CCCCO[C@@H]1CN(C)S(=O)(=O)c1cn(C)cn1, the inhibition was -12% (inactive). For CCC(CC)COC(=O)C1=C(C)NC(=O)NC1c1ccc([N+](=O)[O-])cc1 (stereo not drawn), the inhibition was 29.9% [at 12.3 µM] (inactive). With COc1cccc(CNc2nc(NCc3ccccc3OC)nc3ccsc23)c1 the inhibition was 72.3% [at 12.3 µM] (active). For Cc1ccc(S(=O)(=O)Nc2cccc3c2O[C@@H](CN(C)C(=O)Nc2ccccc2)[C@H](C)CN([C@@H](C)CO)C3=O)cc1, the inhibition was 8.55% (inactive). With Cc1ccc(CC2(C)C(=O)Nc3ccc(OC(F)(F)F)cc32)cc1 (stereo not drawn) the inhibition was 10.5% [at 12.3 µM] (inactive). With C[C@@H]1CCCCO[C@@H](CN(C)Cc2ccc(C(F)(F)F)cc2)[C@H](C)CN([C@H](C)CO)C(=O)c2cc(NS(=O)(=O)c3ccc(F)cc3)ccc2O1 the inhibition was 32.9% (inactive). For CCCN(C)C[C@@H]1Oc2cc(-c3cccc(C#N)c3)ccc2S(=O)(=O)N([C@@H](C)CO)C[C@@H]1C, the inhibition was 1.91% (inactive). In the case of CC(=O)Nc1ccc(S(=O)(=O)Nc2ccc(N3CCCCC3)cc2)cc1, the inhibition is reported as 68.2% [at 12.3 µM] (active). In the case of CN1C(=O)c2cc(NC(=O)c3cnccn3)ccc2OC[C@@H]2O[C@H](CC(=O)O)CC[C@@H]21, the inhibition is reported as -25.8% (inactive). For C[C@@H]1CN([C@H](C)CO)C(=O)Cc2cc(NC(=O)Cn3cnnn3)ccc2O[C@H]1CN(C)Cc1ccc(C(F)(F)F)cc1, the inhibition was 3.54% (inactive). For O=C(NC(c1ccc(Cl)cc1)c1cnccn1)C1CCN(Cc2ccc(Cl)cc2)CC1 (stereo not drawn), the inhibition was 16.4% [at 12.3 µM] (inactive). With CCOC(=O)C1Cn2c(nc3c(c2=O)C(C)(CC)Cc2ccccc2-3)S1 (stereo not drawn) the inhibition was -68.6% [at 12.3 µM] (inactive). For C[C@@H]1CN([C@H](C)CO)S(=O)(=O)c2ccc(C#C[C@@H](C)O)cc2O[C@H]1CN(C)C(=O)C1CCCCC1, the inhibition was -6.31% (inactive). In the case of CN(C)C=NC(=O)c1cccn1-c1ncc(C(F)(F)F)cc1Cl, the inhibition is reported as 8.04% [at 12.3 µM] (inactive). For O=C(COc1cc(Cl)c(Cl)cc1Cl)NCCc1ccccn1, the inhibition was -1.39% [at 12.3 µM] (inactive). For CN(C)C(=O)c1cccc(-c2ccc3n(c2=O)C[C@H]2N[C@@H]3[C@@H](C(=O)NC3CCC3)[C@@H]2CO)c1, the inhibition was 4.81% (inactive). With CCCCCCCNC(=O)C1(CC2CC(c3cccc(Br)c3)=NO2)CCN(C(=O)c2cc(OCC)c(OCC)c(OCC)c2)CC1 (stereo not drawn) the inhibition was 28.1% [at 12.3 µM] (inactive). In the case of CCc1ccccc1NC(=O)CN(c1ccc(OC)cc1OC)S(=O)(=O)c1ccccc1[N+](=O)[O-], the inhibition is reported as 55.2% [at 12.3 µM] (active). For CCCCNc1cccc2c1S(=O)(=O)N[C@@H](C)CO2, the inhibition was -0.896% [at 12.3 µM] (inactive). In the case of C[C@H]1CN([C@@H](C)CO)C(=O)Cc2cc(NC(=O)C3CC3)ccc2O[C@H]1CN(C)C(=O)Nc1ccc(C(F)(F)F)cc1, the inhibition is reported as 3.78% (inactive). In the case of O=C1NC(c2ccccc2)Oc2ccccc21 (stereo not drawn), the inhibition is reported as -8.85% [at 12.3 µM] (inactive). With CNC(=O)C[C@@H]1CC[C@H]2[C@H](COc3ccc(NC(=O)c4cccc(OC)c4)cc3C(=O)N2C)O1 the inhibition was -18.7% (inactive). In the case of NC(=O)c1sc2nc3c(c(-c4ccccc4)c2c1N)CCC3, the inhibition is reported as 103% [at 12.3 µM] (active). In the case of COC(=O)[C@H](CC(C)C)NS(=O)(=O)c1c(F)cccc1F, the inhibition is reported as -17.9% [at 12.3 µM] (inactive). For O=S1(=O)c2c(cccc2N2CCCCC2)O[C@H](COCc2ccccc2)CN1C1CC1, the inhibition was 102% [at 12.3 µM] (active). In the case of COc1cccc(S(=O)(=O)N[C@H]2CC[C@@H](CCN)O[C@H]2CO)c1, the inhibition is reported as -38.7% (inactive). For Cc1noc(C)c1S(=O)(=O)Nc1ccc2c(c1)CC(=O)N([C@H](C)CO)C[C@@H](C)[C@@H](CN(C)Cc1ccc(C(=O)O)cc1)O2, the inhibition was 20.1% (inactive). With COc1ccc(S(=O)(=O)Nc2cccc3c2O[C@H](CN(C)C(=O)NC(C)C)[C@H](C)CN([C@H](C)CO)C3=O)cc1 the inhibition was -9% (inactive). For C[C@H]1CN([C@@H](C)CO)C(=O)CCCn2nncc2CO[C@H]1CN(C)Cc1ccccc1, the inhibition was -11.7% (inactive). For Cc1cc(NC(=O)c2ccco2)c(=O)n(Cc2c(F)cccc2Cl)c1, the inhibition was -1.03% [at 12.3 µM] (inactive). For CN(C)CCCNC(=O)C[C@@H]1C=C[C@H](NC(=O)Cc2cccnc2)[C@H](CO)O1, the inhibition was 12.3% (inactive). For COc1ccccc1S(=O)(=O)N[C@@H]1CC[C@@H](CCNC(=O)C2CCCCC2)O[C@@H]1CO, the inhibition was -6.59% (inactive). In the case of O=C(O)C(=Cc1ccc([N+](=O)[O-])cc1)CCc1ccccc1, the inhibition is reported as -1.24% [at 12.3 µM] (inactive). For COc1ccc(S(=O)(=O)N(C)C[C@H]2OCCCC[C@@H](C)Oc3ccc(NC(=O)c4ccncc4)cc3C(=O)N([C@H](C)CO)C[C@@H]2C)cc1, the inhibition was 13.6% (inactive). For CCOC(=O)c1c(NC(=O)C(C)Sc2c[nH]c3ccccc23)sc2c1CCC2 (stereo not drawn), the inhibition was 67% [at 12.3 µM] (active). In the case of CCCCCCCCN1C(=O)[C@@H](CC(=O)NCc2ccccc2)C[C@@]2(C(=O)OC)C1=C[C@H](C(C)(C)C)O[C@@H]2C, the inhibition is reported as 64.7% [at 12.3 µM] (active). With CCN(C[C@H]1N[C@@](CC)(C(=O)OC)[C@H]2C(=O)N(Cc3ccccc3)C(=O)[C@@H]12)S(=O)(=O)c1ccccc1 the inhibition was 42% [at 12.3 µM] (inactive). In the case of O=C(COc1ccccc1[N+](=O)[O-])N/N=C/c1ccc[nH]1, the inhibition is reported as -18.2% [at 12.3 µM] (inactive). With CCOC(=O)C1CCCN(C(=O)c2cc(-c3cccs3)oc2C)CC1 (stereo not drawn) the inhibition was 29.9% [at 12.3 µM] (inactive). With C[C@@H]1CN([C@@H](C)CO)S(=O)(=O)c2ccc(C#CC3(O)CCCC3)cc2O[C@H]1CN(C)C(=O)c1ccncc1 the inhibition was -22.7% (inactive). With O=C(COC(=O)Cn1cnc2ccccc2c1=O)NCc1ccccc1Cl the inhibition was 0.405% [at 12.3 µM] (inactive). In the case of C[C@@H]1CN([C@H](C)CO)C(=O)Cc2cc(NC(=O)Cc3ccccc3)ccc2O[C@H]1CN(C)S(=O)(=O)c1cccs1, the inhibition is reported as 25.8% (inactive). With O=C(C[C@@H]1CC[C@@H]2[C@H](COC[C@H](O)CN2C(=O)c2cccnc2)O1)NC1Cc2ccccc2C1 the inhibition was -0.583% (inactive). For CCC(=O)N1C[C@H](C)[C@H](OC)CN(C)C(=O)c2cc(NC(=O)Nc3cccc(F)c3)ccc2OC[C@@H]1C, the inhibition was -5.04% (inactive). With COc1ccc(NC(=O)Nc2ccc3c(c2)C(=O)N([C@H](C)CO)C[C@H](C)[C@@H](CN(C)Cc2ccc(C(=O)O)cc2)OCCCC[C@H](C)O3)cc1 the inhibition was -1.91% (inactive). With O=C(C[C@H]1C=C[C@@H](NS(=O)(=O)c2ccc(F)cc2)[C@@H](CO)O1)NC1CCC1 the inhibition was 11.3% (inactive). In the case of CC(C)c1cc(C(=O)NC2CCCCCC2)c2ccccc2n1, the inhibition is reported as 30.2% [at 12.3 µM] (inactive). For C[C@H]1CN([C@@H](C)CO)S(=O)(=O)c2ccc(Br)cc2O[C@H]1CN(C)Cc1ccccn1, the inhibition was 16.3% (inactive). In the case of CCN(CC)CCCN=Cc1c(O)n(-c2ccc(C)cc2)c(=O)c2ccccc12, the inhibition is reported as -12.6% [at 12.3 µM] (inactive). In the case of O=c1c2c3c(sc2n(CCN2CCCC2)c(=O)n1Cc1ccccc1)CCCCC3, the inhibition is reported as 46.8% [at 12.3 µM] (inactive). In the case of O=C(CN1C(=O)c2ccccc2S1(=O)=O)N1CCc2ccccc21, the inhibition is reported as 63.8% [at 12.3 µM] (active). For CCOC(=O)C1=C(CN2CCc3ccccc32)NC(=O)NC1c1cc(C)ccc1C (stereo not drawn), the inhibition was -13.6% [at 12.3 µM] (inactive). For Cc1cccc(Nc2nc(NCCO)nc(N3CCCC3)n2)c1, the inhibition was -14.8% [at 12.3 µM] (inactive). With COc1ccc2c3c([nH]c2c1)[C@H](CO)N(C(=O)c1ccccc1)CC31CN(C(=O)Nc2cccc(F)c2)C1 the inhibition was 12.9% (inactive). For CCN(C[C@H]1N[C@@](CC)(C(=O)OC)[C@H]2C(=O)N(Cc3ccccc3)C(=O)[C@@H]12)S(=O)(=O)c1ccc(C(F)(F)F)cc1, the inhibition was 99.4% [at 12.3 µM] (active). In the case of O=C(c1ccccc1)N1CCC(CC2CC(c3ccc(Cl)cc3)=NO2)(C(=O)NCC2CCCCC2)CC1 (stereo not drawn), the inhibition is reported as -114% [at 12.3 µM] (inactive). In the case of COCCCNC(=O)c1ccc(-c2c(C)noc2C)c2ccoc12, the inhibition is reported as -11% [at 12.3 µM] (inactive). In the case of C/C=C/c1ccc2c(c1)O[C@H](CN(C)C(=O)c1ccc3c(c1)OCO3)[C@@H](C)CN([C@H](C)CO)S2(=O)=O, the inhibition is reported as -3.13% (inactive). With CCCCn1c(SCc2ncc(-c3ccccc3)o2)nc2cc(S(N)(=O)=O)ccc21 the inhibition was 32.4% [at 12.3 µM] (active). In the case of O=C(Nc1ccc(N2CCN(C(=O)c3ccccc3)CC2)c(Cl)c1)c1cccnc1, the inhibition is reported as 86.4% [at 12.3 µM] (active). In the case of CCCCCCCCn1c2c(c(=N)c3c1CCC3)CCCC2, the inhibition is reported as 64.5% [at 12.3 µM] (active). With COc1ccc(/C=N/N(C)C2=NS(=O)(=O)c3ccccc32)cc1OC the inhibition was 1.34% [at 12.3 µM] (inactive). For Cc1ccccc1C1CC(c2cccs2)=NN1S(C)(=O)=O (stereo not drawn), the inhibition was -91.6% [at 12.3 µM] (inactive). For OCCN1CCN(C(=S)c2ccc(-c3ccccc3)cc2)CC1, the inhibition was 71.3% [at 12.3 µM] (active).
